Where “and” joins values, the source holds several entries; their conditions need not be identical. Equal entries are not always repeated. In all, about 5,500 compounds went through this assay and about 2,000 (36%) were called active. Inconclusive results (about 18%) are left out. No stated cut-off is given here; in the data, active means normalized growth mostly below about 0.91 (no sharp cut-off); inconclusive means no clear call, values can overlap the other calls; inactive means mostly above about 0.92. Some of the results follow.
Experiment: chemical genetic growth profiling, strain panel (AID 1159580);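 further: tested at 20 µM; growth read once vehicle control cultures reached saturation at 30 °C; 1 = growth at the plate median or of vehicle wells; lower values mean less growth of the strain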
Settings: S. cerevisiae deletion strains, growth OD

Measured: normalized growth

C=CCC1(C(C)CCC)C(=O)N=C(S)NC1=O (stereo unspecified)
inactive: locus YAL013W, strain DEP1, hits give low values 0.989 | locus YAL021C, strain ccr4, hits give low values 0.989 | locus YAL026C, strain drs2, hits give low values 1 | locus YAL030W, strain snc1, hits give low values 0.984 | locus YBL061C, strain skt5, hits give low values 0.975 | locus YBR009C, strain hhf1, hits give low values 1.01 | locus YBR021W, strain FUR4, hits give low values 0.982 | locus YBR023C, strain chs3, hits give low values 0.986 | locus YBR171W, strain sec66, hits give low values 0.949 | locus YBR229C, strain ROT2, hits give low values 0.994 | locus YBR231C, strain swc5, hits give low values 0.976 | locus YBR279W, strain paf1, hits give low values 0.998 | locus YCL011C, strain gbp2, hits give low values 0.974 | locus YCL016C, strain dcc1, hits give low values 1 | locus YCL029C, strain bik1, hits give low values 0.981 | locus YCL061C, strain MRC1, hits give low values 0.982 | locus YCL069W, strain vba3, hits give low values 0.99 | locus YCR088W, strain abp1, hits give low values 0.967 | locus YDL005C, strain med2, hits give low values 0.937 | locus YDL035C, strain GPR1, hits give low values 0.985 | locus YDL040C, strain nat1, hits give low values 0.973 | locus YDL074C, strain BRE1, hits give low values 1.06 | locus YDL101C, strain DUN1, hits give low values 0.979 | locus YDL134C, strain PPH21, hits give low values 0.997 | locus YDL185W, strain tfp1, hits give low values 0.958 | locus YDL192W, strain arf1, hits give low values 0.976 | locus YDR001C, strain nth1, hits give low values 0.949 | locus YDR069C, strain doa4, hits give low values 0.949 | locus YDR101C, strain arx1, hits give low values 0.988 | locus YDR137W, strain rgp1, hits give low values 0.919 | locus YDR150W, strain NUM1, hits give low values 0.994 | locus YDR159W, strain sac3, hits give low values 0.952 | locus YDR162C, strain NBP2, hits give low values 1.01 | locus YDR195W, strain ref2 0.885 | locus YDR297W, strain sur2, hits give low values 0.983 | locus YDR318W, strain mcm21, hits give low values 0.986 | locus YDR334W, strain swr1, hits give low values 0.938 | locus YDR335W, strain msn5, hits give low values 0.964 | locus YDR388W, hits give low values 0.986 | locus YDR392W, strain spt3, hits give low values 1.01 | locus YDR502C, strain sam2, hits give low values 1 | locus YEL003W, strain gim4, hits give low values 0.979 | locus YEL037C, strain rad23, hits give low values 0.974 | locus YEL061C, strain CIN8 (second series), hits give low values 0.968 | locus YEL061C, strain CIN8, hits give low values 0.988 | locus YER015W, strain faa2, hits give low values 0.957 | locus YER016W, strain bim1, hits give low values 0.987 | locus YER110C, hits give low values 0.981 | locus YER111C, strain swi4, hits give low values 0.989 | locus YER155C, strain BEM2 (second series), hits give low values 0.928 | locus YER155C, strain BEM2, hits give low values 0.988 | locus YER167W, strain BCK2, hits give low values 0.961 | locus YFR010W, strain ubp6, hits give low values 0.952 | locus YGL078C, strain dbp3, hits give low values 0.986 | locus YGL086W, strain mad1, hits give low values 0.975 | locus YGL167C, strain pmr1, hits give low values 0.962 | locus YGL173C, strain kem1, hits give low values 0.999 | locus YGL227W, strain vid30, hits give low values 0.954 | locus YGL240W, strain doc1, hits give low values 0.944 | locus YGL248W, strain PDE1, hits give low values 1 | locus YGL253W, strain hxk2, hits give low values 0.969 | locus YGR078C, strain PAC10, hits give low values 1.02 | locus YGR135W, strain pre9, hits give low values 1.02 | locus YGR229C, strain SMI1, hits give low values 1.02 | locus YGR252W, strain gcn5, hits give low values 1.03 | locus YHR013C, strain ard1, hits give low values 0.964 | locus YHR027C, strain rpn1, hits give low values 0.977 | locus YHR030C, strain SLT2, hits give low values 0.976 and 0.982 | locus YHR079C, strain IRE1 (second series), hits give low values 0.987 | locus YHR079C, strain IRE1, hits give low values 0.979 | locus YHR094C, strain hxt1, hits give low values 0.968 | locus YHR129C, strain ARP1, hits give low values 1 | locus YHR142W, strain chs7, hits give low values 0.996 | locus YHR200W, strain rpn10, hits give low values 0.965 | locus YIL066C, strain RNR3, hits give low values 0.999 | locus YIL073C, strain SPO22, hits give low values 0.934 | locus YIL125W, strain kgd1, hits give low values 0.982 | locus YIR030C, strain dcg1, hits give low values 0.978 | locus YJL092W, strain hpr5, hits give low values 0.985 | locus YJL095W, strain BCK1 (second series), hits give low values 0.975 | locus YJL095W, strain BCK1, hits give low values 1.07 and 0.994 | locus YJL115W, strain asf1, hits give low values 0.952 | locus YJL129C, strain trk1, hits give low values 0.928 | locus YJL134W, strain LCB3, hits give low values 0.979 | locus YJL154C, strain vps35, hits give low values 0.965 | locus YJL164C, strain tpk1, hits give low values 1.01 | locus YJL166W, strain qcr8, hits give low values 0.969 | locus YJL168C, strain set2, hits give low values 0.983 | locus YJL187C, strain SWE1 (second series), hits give low values 1.01 | locus YJR043C, strain POL32, hits give low values 0.978 | locus YJR066W, strain TOR1, hits give low values 0.959
